# Reference: PubChem BioAssay (NCI)
# Compounds without any hit were thinned out: in the full panel of roughly 83,000, 20% have a hit.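 Values shown are percent growth following 48 h exposure of cells in 96-well plates to a single concentration of compound; below 10 was considered active.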 Values without a mark were called inactive. Activity calls are given as the source filed them.
# What was measured:
# Assay in all cases: NCI-60 one-dose screen, 48 h (100 = growth as untreated, 0 = no growth, -100 = all killed)
# Conditions in all cases: 10 µM unless noted
# SR leukemia = system: SR leukemia
# RPMI-8226 leukemia = system: RPMI-8226 leukemia
# OVCAR-8 ovarian = system: OVCAR-8 ovarian
# OVCAR-5 ovarian = system: OVCAR-5 ovarian
# OVCAR-4 ovarian = system: OVCAR-4 ovarian
# SK-OV-3 ovarian = system: SK-OV-3 ovarian
# IGROV1 ovarian = system: IGROV1 ovarian
# OVCAR-3 ovarian = system: OVCAR-3 ovarian
# HS 578T breast = system: HS 578T breast
# NCI/ADR-RES ovarian = system: NCI/ADR-RES ovarian
# T-47D breast = system: T-47D breast
# BT-549 breast = system: BT-549 breast
# MDA-MB-435 melanoma = system: MDA-MB-435 melanoma
# SW-620 colon = system: SW-620 colon
# MCF7 breast = system: MCF7 breast
# HCT-116 colon = system: HCT-116 colon
# HCC-2998 colon = system: HCC-2998 colon
# KM12 colon = system: KM12 colon
SMILES,growth (SR leukemia),growth (RPMI-8226 leukemia),growth (OVCAR-8 ovarian) [%],growth (OVCAR-5 ovarian) [%],growth (OVCAR-4 ovarian) [%],growth (SK-OV-3 ovarian) [%],growth (IGROV1 ovarian) [%],growth (OVCAR-3 ovarian),growth (HS 578T breast),growth (NCI/ADR-RES ovarian) [%],growth (T-47D breast) [%],growth (BT-549 breast) [%],growth (MDA-MB-435 melanoma),growth (SW-620 colon) [%],growth (MCF7 breast) [%],growth (HCT-116 colon) [%],growth (HCC-2998 colon) [%],growth (KM12 colon)
COc1cc(OC)c2cc(C(=O)c3ccc(C#N)cc3)c(=O)oc2c1,89.8%,103%,97.1,89.9,96.3,100,104,107%,82.1%,101,88.2,87.3,94.6%,106,97.1,92.1,107,97.5%
Nc1ccc2ccccc2c1-c1c(N)ccc2ccccc12,4.26% (active),24.9%,44,57.1,66,30.8,45.8,5.64% (active),35.6%,16.5,32.2,61.5,-4.5% (active),–,19.6,24.9,66.3,25.7%
CSc1nsc(N)n1,98.4%,114%,105,107,104,105,97.6,110%,90.7%,101,98.8,100,102%,–,95.8,104,106,101%
O=C1C=Cc2ccccc2/C1=C/c1[nH]c(=O)[nH]c1O,33%,87.3%,45.4,86.7,41,32.8,33.2,-32.3% (active),-6.84% (active),67.8,39.6,20.6,-6.05% (active),–,12.9,17.2,54.1,40.2%
CCOS(=O)(=O)c1ccc([N+](=O)[O-])cc1,88.2%,106%,104,103,101,111,105,106%,108%,105,101,111,107%,–,103,106,104,108%
O=C(CC(CC(=O)c1ccccc1)c1ccccn1)c1ccccc1,92.9%,96.8%,101,105,105,104,96.8,106%,84.8%,97.4,97.2,101,–,101,107,94,97,102%
CC(C)(CC(=O)O)CC(=O)O,99.3%,104%,121,99.5,108,120,111,105%,111%,99.9,119,98.6,99.7%,103,103,103,99.8,100%
Cc1cc2c3ccc(C)[n+](C)c3ccc2n1C,15.4%,21.2%,30.3,68.2,62.6,35.9,54.7,47%,38.6%,88.3,74.5,16.8,52%,15.1,57,29.4,22.2,5.81% (active)
FC(F)(F)c1cc(NC2=NCCN=C(Nc3cc(C(F)(F)F)cc(C(F)(F)F)c3)SS2)cc(C(F)(F)F)c1,1.94% (active),6.78% (active),48.6,102,65.8,79.5,49.7,25.8%,79.3%,59.6,15.8,71.2,65.1%,52,31.6,45.4,76.9,44.2%
